The whole screen tested about 290,000 compounds, of which about 50 (0.02%) were called active. The sample holds actives, similar compounds and a random draw of the others, so the mix is not that of the screen. Results with a measured potency or affinity are listed apart. Unmarked numbers belong to inactive results.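 The calls were made as follows: active = displacement of at least 50% at 20 µM, with a fluorescence ratio check between 0.3 and a set limit; inactive = the rest.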

In this test the target is E3 ubiquitin-protein ligase SIAH1 (Homo sapiens) (UniProt Q8IUQ4). Briefly: blockers of Siah-1 interaction with plectin peptide – biochemical, fluorescence polarization, rhodamine-plectin, uHTS, primary screen (AID 1817).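 Also: plate controls were Siah plus tracer with DMSO for no effect and tracer alone without Siah for full effect.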 The following applies: Siah-1 / rhodamine-plectin peptide fluorescence polarization; at 20 µM; hits give high values.
Chain of E3 ubiquitin-protein ligase SIAH1 (Homo sapiens) (Q8IUQ4 whole entry, looked up): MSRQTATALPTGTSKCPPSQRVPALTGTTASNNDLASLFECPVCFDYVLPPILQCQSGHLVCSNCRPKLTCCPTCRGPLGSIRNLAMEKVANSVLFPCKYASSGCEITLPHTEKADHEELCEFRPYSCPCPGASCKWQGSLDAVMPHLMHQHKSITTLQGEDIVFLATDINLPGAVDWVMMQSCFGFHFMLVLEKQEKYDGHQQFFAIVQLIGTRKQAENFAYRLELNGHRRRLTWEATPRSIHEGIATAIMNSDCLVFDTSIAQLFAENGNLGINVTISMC
Turning to `CCc1nnc(NS(=O)(=O)c2ccc(NC(=S)NC(=O)/C=C/c3ccccc3)cc2)s1`, the displacement is 11.7%.

Take `Cc1cccc(C(=O)NC(C(=O)Nc2nc(-c3ccccn3)cs2)C(C)C)c1` (stereo not given): the displacement was -2.5%.

Take `Cc1[nH]c2ccccc2c1C(=O)CSc1nc2ccccc2[nH]1`: the displacement was -0.5%. To `CN(c1ccccc1)c1ccc(/C=c2\s/c(=C(/C#N)C(=O)C(C)(C)C)n(Cc3ccco3)c2=O)cc1` belongs 102% (active). Take `Cc1cc(C)n2nnnc2c1C#N`: the displacement was 1.6%. Turning to `O=C(CN1C(=O)N/C(=C\c2ccccc2OCc2ccc(C(=O)O)cc2)C1=O)Nc1ccccc1F`, the displacement was 10.4%.

With `O=C(NN1C(=O)C2C(C1=O)C1C=CC2C12CC2)c1ccncc1` (stereo not given), the displacement was 0.7%. Regarding `O=C(Nc1ccc(Br)cc1)c1ccc(N2C(=O)C3CCCCC3C2=O)cc1` (stereo not given), the displacement is -1%.

On to `Cn1c(Cc2csc(N)n2)nnc1SCC(=O)NC1CCCCC1`, for which the displacement is 0.1%.

Regarding `C=CCn1c(SCCC)nc(O)cc1=O`, the displacement is 3%.

Regarding `O=C(NC(=S)Nc1ccc(S(=O)(=O)Nc2nccs2)cc1)c1ccccc1`, the displacement is -2.4%.

Turning to `COc1ccc(C2=[N+]([O-])C(C)(C)C(c3ccccc3)=N2)cc1`, the displacement was 6.6%. `O=[N+]([O-])c1cc(Cc2ccccc2)cc(C=Nc2ccc(N3CCOCC3)cc2)c1O`: the displacement is 50% (active). For `COc1cccc(CNC(=O)C2CCCN(S(=O)(=O)c3c(C)n[nH]c3C)C2)c1` (stereo not given), the displacement was -0.6%.

With `Cc1sc2cc(-c3cccc([N+](=O)[O-])c3)c(-c3cccc([N+](=O)[O-])c3)c[n+]2c1C`, the displacement was 5.1%. On to `CCC(NC(=O)CCc1c(C)c2cc3c(C)c(C)oc3cc2oc1=O)C(=O)N[C@@H](Cc1ccccc1)C(=O)O` (stereo not given in full), for which the displacement was 34.5%.

In the case of `CCOC(=O)c1nn(-c2cccc(OC)c2)c2nc(CC)c(C#N)c(=O)n12`, the displacement is 12.2%.

`CCc1nnc(NS(=O)(=O)c2ccc(NC(=S)NC(=O)/C=C/c3ccc(F)cc3)cc2)s1`: the displacement was 12.9%. As for `O=C(Nc1ccc(S(=O)(=O)N2CCOCC2)cc1)c1ccc(S(=O)(=O)N2CCOCC2)cc1`, the displacement is -5.8%. As to `COc1ccc(OC)c(-c2c3cc(O)c(=O)cc-3oc3cc(O)c(O)cc23)c1`, the displacement is 58.5%. For `CCOCCCNc1nc2c(C)cccn2c(=O)c1/C=C1\SC(=S)N(CC(C)C)C1=O`, the displacement was -1.2%. Regarding `Cc1c(C)n(C(=O)CSc2ncn[nH]2)c2ccccc12`, the displacement is -4.9%. `Cc1ccc(-n2ncc3c(NNC(=O)c4ccco4)ncnc32)cc1C`: the displacement is 3%. As to `O=C(C1CCN(S(=O)(=O)c2ccc(F)cc2)CC1)N1CC=C(c2ccccc2)CC1`, the displacement is 3%. Consider `COCCNC(=O)/C(C#N)=C/c1ccc(OCc2ccc(F)cc2)cc1`, for which the displacement is -1.7%. As to `O=C1C=C(Nc2ccccc2)c2ccccc2C1=O`, the displacement was 45.4%. In the case of `COCCCNc1oc(-c2ccccc2Cl)nc1C#N`, the displacement is -5.3%. On to `O=C(Nc1ccc(Nc2ccncc2)cc1)c1ccc([N+](=O)[O-])cc1`, for which the displacement is 2.7%. As for `CCCn1c(=O)c(C(=O)NCc2ccncc2)c(O)c2ccccc21`, the displacement was 8.4%. To `C=CCNC(=S)Nc1ccc2nc(C)c(C)nc2c1` belongs 3.4%; to `O=c1ccc2cc(S(=O)(=O)N3CCN(c4ccc(Cl)cc4)CC3)ccc2o1`, -0.9%; to `COCCNC(=S)N(CCc1c(C)[nH]c2ccc(C)cc12)Cc1ccco1`, 1.4%. For `C1CC2CN(c3nc4nonc4nc3N3CCSCC3)CCN2C1` (stereo not given), the displacement was 1.1%.

As to `COc1ccc(/C=c2\s/c(=C(/C#N)C(=O)NCc3ccco3)n(-c3ccccc3)c2=O)cc1`, the displacement is 21.4%.

For the compound `Cc1c(C)n(C(=O)CSc2nc3ccccc3[nH]2)c2ccccc12`, the displacement was 51% (active).

Consider `CCOC(=O)c1sc(=S)n(CC)c1N`, for which the displacement was -0.9%. For the compound `Cc1ccc(C(=O)Nc2ccc(Oc3ccc(C(=O)O)c(C(=O)O)c3)cc2)cc1C`, the displacement was -3%. As for `CCOc1ccc2noc3c2c1C(=O)c1ccccc1-3`, the displacement is 37.3%. As to `Cc1oc2cc(O)ccc2c(=O)c1-c1ccccc1`, the displacement is 8.8%. For the compound `N#Cc1ccc(NC(=O)CNc2cc(S(=O)(=O)N3CCOCC3)ccc2NCC2CCCO2)cc1` (stereo not given), the displacement is -0.4%.

`CN1C(=O)NC(c2ccccc2[N+](=O)[O-])C2=C1CC(C)(C)CC2=O` (stereo not given): the displacement is 4.2%. To `COc1ccc(CCn2c(N)c(C(=O)NCc3ccco3)c3nc4ccccc4nc32)cc1` belongs 57.5% (active).

Turning to `COc1ccc(-c2cc(C(=O)N3CCc4ccccc4C3)no2)cc1`, the displacement is 0.3%. Turning to `Cc1ccc(N(C)S(=O)(=O)c2cc3c(cc2C)NC(=O)CO3)cc1`, the displacement is -1%. With `Cc1ccc(-c2nnc(SCC(=O)NC(=O)Nc3ccc(C)cc3C)n2N)cc1`, the displacement was 5.1%. On to `CC(C)CNS(=O)(=O)c1ccc(CC(C)C)cc1`, for which the displacement is 1.9%. For `CCc1nnc(NS(=O)(=O)c2ccc(NC(=S)NC(=O)/C=C/c3ccc(OC)cc3)cc2)s1`, the displacement was 51.9% (active). Consider `CCOC(=O)C(C(=O)OCC)c1cc(Br)c2noc3c2c1C(=O)c1ccccc1-3`, for which the displacement was 102% (active).

For `Cc1ccsc1/C=N/N=C/c1sccc1C`, the displacement is -9.3%. The value for `O=C(NN1C(=O)C2CC=C(Cl)CC2C1=O)c1ccncc1` (stereo not given) was 69.4% (active). To `Cc1cc(NS(=O)(=O)c2ccc(NC(=O)C(C)Oc3cc(C)c(Cl)c(C)c3)cc2)no1` (stereo not given) belongs 0.9%.

As for `CCCCCCOc1ccc(N2C(=O)CC(N3CCN(CCN=CC4=C(O)CC(C)(C)CC4=O)CC3)C2=O)cc1` (stereo not given), the displacement is 1.8%.

Take `CC12CCC(C(=O)NCc3ccco3)(OC1=O)C2(C)C` (stereo not given): the displacement is 1.5%. With `O=S(=O)(O)c1cccc(N=Nc2c(O)ccc3ccccc23)c1`, the displacement was -4.3%. Take `Oc1ccccc1/C=N/NC(=S)NC1CC2CC1C1C=CCC21` (stereo not given): the displacement is 2.4%. For `C/C(=N\NC(=O)c1nnn(-c2nonc2N)c1CN1CCCCC1)c1ccccc1O`, the displacement is -0.3%. For the compound `CCOC(=O)c1cccc(NC(=O)CSc2nnc(C)n2Cc2ccccc2)c1`, the displacement is -0.6%. Consider `Nc1ccc(Br)c2c1C(=O)c1ccccc1C2=O`, for which the displacement is 7.9%. For the compound `CC(C)c1ccccc1NC(=S)N(C)C`, the displacement is -9.8%. `COc1ccc(OCC(O)CNC(=O)c2ccccc2C(=O)O)cc1` (stereo not given): the displacement was 8.1%. Turning to `O=C(Nc1ccc(Nc2ccncc2)cc1)c1ccc(Nc2ccnc3ccc([N+](=O)[O-])cc23)cc1`, the displacement is 60% (active). With `O=c1[nH]c(-c2ccccc2Cl)nc2c1sc(=S)n2-c1ccccc1`, the displacement is 2.3%.

For `O=C(CCC1CCCC1)N1CCN(C(=O)c2ccco2)CC1`, the displacement was -6%. In the case of `O=C(NC1CCCC1)c1ccc(COc2ccccc2Br)o1`, the displacement is 2.7%. Regarding `Cc1ccccc1Nc1nc(-c2sc(NC(=O)c3ccccc3)nc2C)cs1`, the displacement was -5.4%. For `COc1cc(OC)c(-c2c3cc(O)c(=O)cc-3oc3cc(O)c(O)cc23)cc1OC`, the displacement is 48%. `COc1ccccc1C(=O)Nc1ccnn1C1CCN(Cc2ccc3nonc3c2)CC1`: the displacement is 7.2%.

Turning to `Cc1ccc(S(=O)(=O)N2CCN(C(=O)c3cccs3)CC2)cc1C`, the displacement is -2%. The value for `CC(=O)c1ccc(NC(=O)CCNS(=O)(=O)c2ccccc2F)cc1` was -1.6%; that for `Cc1ccc(NC(=O)Nc2cnccn2)cc1` was -0.7%; that for `CCn1c(SC(C)C(=O)O)nnc1-c1cccnc1` (stereo not given) was -1.4%.

Turning to `CC(=O)Nc1ccc(C(=S)NCCCO)cc1`, the displacement is -4.5%. Take `Cc1oc2c(C)c3oc(=O)c(CC(=O)N[C@@H](CC(C)C)C(=O)N[C@@H](Cc4ccccc4)C(=O)O)c(C)c3cc2c1C`: the displacement is 30.3%. With `Cc1ccc(NC2=CC(=O)C(=O)c3ccccc32)cc1`, the displacement was 3.3%. `Nc1c(C(=O)NCc2ccco2)c2nc3ccccc3nc2n1CCc1ccc(F)cc1`: the displacement was 2.1%.
